Measurements reported in article PMC4552634, “A New Set of Chemical Starting Points with Plasmodium falciparum Transmission-Blocking Potential for Antimalarial Drug Discovery” (PLoS ONE, 2015).
Read-outs that look alike come from different tables or passages of the source. Out of some 13,000 compounds screened, about 3,200 (25%) showed an effect of 50% or more. Some of the results follow.

Test system: P. falciparum stage V gametocytes
Design: BacTiter-Glo ATP luminescence viability of purified stage V gametocytes in 384-well plates, per cent inhibition versus DMSO
Settings: 48 h, 5 µM, inhibitor

Row | Structure (SMILES) | % Inhibition [%] | % Inhibition (% Inhibition) [%]
1 | N#Cc1cnc(Nc2ccc(Oc3ccccc3)cc2)nc1Nc1cccc(S(N)(=O)=O)c1 [TCMDC-138613] | -50.28 | –
2 | O=C(Nc1ccc(OC2CCN(Cc3ccc(F)cc3)C2)c(Cl)c1)c1ccco1 (stereo not drawn) [TCMDC-133761] | 61.05 | –
3 | N#Cc1ccc2c(c1)CN(C1CCC(NC(=O)c3cc(-c4ccc(Cl)cc4)cs3)CC1)CCC2 (stereo not drawn) [TCMDC-133504] | 5.468 | –
4 | CC(CN(C)C)Oc1ccc2[nH]c(-c3cccc(OCc4ccccc4)c3)nc2c1C#N (stereo not drawn) [TCMDC-133767] | 6.337 | –
5 | COCCOC(=O)C(=O)c1c(-c2ccccc2)c(-c2ccc(OC)c(OC)c2)c2c3cc(OC)c(OC)cc3ccn12 [TCMDC-125087] | 52.27 | –
6 | Cc1cc(NCCc2ccccc2)nc(/N=C(\N)Nc2cccc([N+](=O)[O-])c2)n1 [TCMDC-138371] | 3.581 | –
7 | CC(C)(C)c1ccc(CN2CCCCC(NC(=O)c3cc(-c4cccc(Cl)c4)cs3)C2)cc1 (stereo not drawn) [TCMDC-134468] | -11.91 | –
8 | Nc1nc(N)c2cc(NS(=O)(=O)c3ccc(-c4ccccc4)cc3)ccc2n1 [TCMDC-135430] | 5.991 | –
9 | Cn1nc(-c2ccc(CN[C@@H]3CCc4ccc(O)cc43)cc2)c2cnc(NC3CCCC3)nc21 [TCMDC-135029] | -22.32 | –
10 | COc1ccc2nccc([C@@H](O)CN3CCC(NC(=O)c4cc5c(F)cc(F)cc5[nH]4)CC3)c2c1 [TCMDC-140781] | -8.295 | –
11 | CCCc1ccc(S(=O)(=O)NC2CCN(c3ccnc(Nc4ccc(F)cc4)n3)C2)cc1 (stereo not drawn) [TCMDC-133598] | 2.344 | –
12 | O=[N+]([O-])c1cccc(CNCC2CCN(Cc3ccc(Cl)c(Cl)c3)CC2)c1 [TCMDC-141206] | 3.652 | –
13 | CC(C)CC(=O)N(Cc1ccc(-c2ccc(CNC3Cc4ccccc4C3)cc2)cc1)C1CCNCC1 [TCMDC-141449] | 118.6 | –
14 | CCCCCCN1CCCN(Cc2ccc(C(=O)Nc3ccc(Cl)cc3)cc2)CC1 [TCMDC-136416] | 35.96 | –
15 | N#Cc1cccc(CN2CCCN(Cc3ccc(C(=O)Nc4ccc(Cl)cc4)cc3)CC2)c1 [TCMDC-136403] | 58.71 | –
16 | CCCN(CCC)c1nn2c(=O)c(C(=O)N3CCN(Cc4ccccc4)CC3)cnc2s1 [TCMDC-125272] | -5.242 | –
17 | Cc1cc(NCc2ccc(F)cc2)nc2cc(O)ccc12 [TCMDC-124412] | 9.894 | –
18 | O=C(N[C@H]1CCN(Cc2ccc(OCCCN3CCCCC3)cc2)C1)c1ccc(Cl)c(Cl)c1 [TCMDC-141772] | 60 | –
19 | Cc1cccc(CNc2nccc3[nH]c4ccccc4c23)c1 [TCMDC-136334] | -2.626 | –
20 | O=C(Nc1ccc(I)cc1)Nc1ccc(Cn2ncc(N3CCCNCC3)c(Cl)c2=O)cc1 [TCMDC-133322] | -17.85 | –
21 | Oc1cc2c(cc1CN1CCN(Cc3cccs3)CC1)CCC2 [TCMDC-125012] | 1.025 | –
22 | Cc1cc(C)c(NC(=O)NC2CCN(CCCCCNC(=O)/C=C/c3ccc(Cl)c(Cl)c3)C2)c(C)c1 (stereo not drawn) [TCMDC-139529] | 92.72 | –
23 | NC(N)=NC(=O)Nc1cc(Cl)c(Cl)c(Cl)c1 [TCMDC-137465] | -8.846 | –

Row | Structure (SMILES) | % Inhibition [%] | % Inhibition (% Inhibition) [%]
24 | OC(CNCc1ccccc1)c1cc(OCc2ccccc2)cc(OCc2ccccc2)c1 (stereo not drawn) [TCMDC-132079] | 44.54 | –
25 | C(=C(c1cccs1)c1cccs1)c1ccc(CNC2CCN(Cc3ccccc3)CC2)cc1 [TCMDC-138647] | 92.91 | –
26 | O=C(NC(=S)NCc1ccncc1)c1ccccc1 [TCMDC-123842] | -6.445 | –
27 | Nc1nc(N)c2c(Oc3cccc4ccccc34)cccc2n1 [TCMDC-137739] | -7.537 | –
28 | CCc1nc(N)nc(N)c1-c1ccc(Cl)cc1 [TCMDC-125860] | 8.374 | –
29 | COc1cc(NC(=O)c2nn(CCCN3CCC4(CC3)C(=O)NCN4c3ccccc3)cc2-c2ccc(Cl)c(Cl)c2)cc(OC)c1OC [TCMDC-141726] | -40.66 | –
30 | CC(C)C[C@H](NC(=O)c1ccc(OCCN2CCOCC2)cc1)C(=O)N[C@H](/C=N/NC(=O)OC(C)(C)C)CCc1ccccc1 [TCMDC-136028] | -97.84 | –
31 | CCC(C)c1ccc(NC(=O)Nc2ccnc3ccccc23)cc1 (stereo not drawn) [TCMDC-139723] | 3.75 | –
32 | FC(F)(F)c1ccc2nc(-c3ccc(-c4cccc(CN5CCN(c6ccncc6)CC5)c4)cc3)[nH]c2c1 [TCMDC-132916] | 2.402 | –
33 | O=C(C=Cc1cccs1)N(CCCn1ccnc1)c1nc2ccc(F)cc2s1 [TCMDC-124928] | 96.26 | –
34 | Cc1cc(=O)c2cc(-c3ccc(OC(F)(F)F)cc3)ccc2[nH]1 [TCMDC-137042] | 32.81 | –
35 | O=C(CSc1ccc(Cl)cc1)NC1CCC(CN2CCC(c3c[nH]c4ccccc34)CC2)CC1 (stereo not drawn) [TCMDC-139953] | -2.163 | –
36 | Cc1cnc(N2CCN(CC3CCN(C)CC3)CC2)nc1Oc1ccc(-n2ccnc2)cc1 [TCMDC-132782] | 41.72 | –
37 | Oc1cccc(-c2nc3cc(C4=NC5CCCCC5N4)ccc3[nH]2)c1 (stereo not drawn) [TCMDC-137219] | – | -17.08
38 | Oc1ccccc1-c1nc2cccnc2n1CCc1cccc(C(F)(F)F)c1 [TCMDC-135091] | 14.7 | –
39 | COc1cc2nc(N3CCC(CNC(=O)c4ccc(-c5ccc(C(=O)N(C)C)cc5)c(OCCO)c4)CC3)nc(N)c2cc1OC [TCMDC-138742] | 39.21 | –
40 | Cc1ccc(-n2c(=O)c3cccnc3n2CC(=O)Nc2cccc(C)c2C)cc1 [TCMDC-125161] | 23.17 | –
41 | CCn1c(C)cc(C=C2SC(=Nc3ccccc3)NC2=O)c1C [TCMDC-124456] | -43.68 | –
42 | CO/C(=C\C=C\c1cc2cc(Cl)c(Cl)cc2[nH]1)C(=O)NCCCN1CCN(c2cccc(OCC(=O)Nc3cccc(C(=O)c4ccccc4)c3)c2)CC1 [TCMDC-139411] | 32.5 | –
43 | C=C[C@]1(C)C[C@@H](OC(=O)CSC2CN3CCC2C3)[C@@]2(C)C3C(=O)CC[C@@]3(CC[C@H]2C)[C@@H](C)[C@@H]1O (stereo partly drawn) [TCMDC-139185] | 16.51 | –
44 | Cc1sc2cc(Cl)cc(Cl)c2c1S(=O)(=O)Nc1ccc2nccc(N3CCNCC3)c2c1 [TCMDC-139444] | 54.96 | –
45 | NC(=O)c1cccc(C(=O)Nc2ccc(-c3cccc(-c4nc5ccc(C(F)(F)F)cc5[nH]4)c3)cc2)c1 [TCMDC-132200] | -70.46 | –
46 | c1cc(-c2ccc(CN3CCCC3)cc2)cc(-c2nc3ccccc3[nH]2)c1 [TCMDC-133794] | 34.22 | –

Row | Structure (SMILES) | % Inhibition [%] | % Inhibition (% Inhibition) [%]
47 | Cn1ccnc1CCC(=O)Nc1ccc(Cl)cc1C(=O)Nc1ccc(Cl)cc1 [TCMDC-136703] | 12.32 | –
48 | OC(CNC1CCCCCCC1)c1ccc(Cl)c(Cl)c1 (stereo not drawn) [TCMDC-141991] | -9.212 | –
49 | CCOc1ccc2nc(C)cc(NN=Cc3cccc(F)c3)c2c1 [TCMDC-142093] | 73.55 | –
50 | CN1CCCN(Cc2cccc(-c3cccc(NC(=O)c4ccc(C#N)cc4)c3)c2)CC1 [TCMDC-132655] | 11.69 | –
51 | O=C(Nc1ccc(Cl)cc1C(=O)Nc1cccc(F)c1)c1ccc([N+](=O)[O-])cc1 [TCMDC-123788] | -68.85 | –
52 | CC(=O)N(C)c1cccc(CNc2cc(C)nc(Nc3ccc(C)cc3)n2)c1 [TCMDC-134005] | 7.958 | –
53 | Cc1cc(-c2cccc3c(NC(=O)N4CCc5cc6nccc(N7CCN8CCC[C@H]8C7)c6cc54)cccc23)cc(C)n1 [TCMDC-139794] | -14.58 | –
54 | COc1cc2nc(NCCCN3CCCCC3)nc(NCc3ccccc3)c2cc1OC [TCMDC-132012] | 112.9 | –
55 | Cc1cc(OCC2CCN(c3ncc(C(=O)Nc4ccccc4)cc3Cl)CC2)ccc1F [TCMDC-134033] | -3.032 | –
56 | CC(=O)Oc1cc(C(=O)Nc2ccc(Cl)cc2)cc2ccccc12 [TCMDC-123708] | 7.424 | –
57 | CCCCCCCCCN(CCC)C(=O)[C@@H]1OC(C(=O)OC(c2ccccc2)c2ccccc2)=C[C@H](NC(=O)OC(C)(C)C)[C@H]1NC(C)=O [TCMDC-132020] | -25.5 | –
58 | CCc1c(CCNCCCCCNCCc2ccc(OC)c(OC)c2CC)ccc(OC)c1OC [TCMDC-132064] | 110.1 | –
59 | Nc1ncc(-c2ccc(S(=O)(=O)Nc3ccc(C(=O)N[C@@H](CCC(=O)O)C(=O)O)cc3)cc2)c(=O)[nH]1 [TCMDC-137342] | -1.262 | –
60 | CCn1c(Sc2ccc([N+](=O)[O-])c(C#N)c2)nnc1-c1cccc(Cl)c1 [TCMDC-135234] | 107.6 | –
61 | Cc1cc(N[C@@H](Cc2ccccc2)C(=O)NCc2cccc(F)c2)nc(NCCc2ccc(F)cc2)n1 [TCMDC-134785] | 98.48 | –
62 | CCC(=O)Nc1ccc(C(O)CN2CCC3(C=Cc4ccccc4O3)CC2)cc1 (stereo not drawn) [TCMDC-124852] | 40 | –
63 | COc1cccc(C(=O)NC(c2ccccc2OC)c2cc(Cl)c3cccnc3c2O)c1 (stereo not drawn) [TCMDC-125612] | 79.98 | –
64 | O=C(Nc1nc(-c2ccccn2)cs1)c1ccc(S(=O)(=O)N2CCc3ccccc32)cc1 [TCMDC-125432] | 10.03 | –
65 | COc1ccc(CNC(=O)NC2CCN(c3ccnc(Nc4ccc(OC)cc4)n3)C2)cc1 (stereo not drawn) [TCMDC-133607] | 11.17 | –
66 | COc1ccc(CCc2ccc(-c3c(C)[nH]c(C)c(Cl)c3=O)cc2)cc1 [TCMDC-135654] | 77.1 | –
67 | c1ccc(C2CCC(N3CCC(N4CCN(c5ccccc5)CC4)CC3)CC2)cc1 (stereo not drawn) [TCMDC-124572] | 20.28 | –
68 | CC(=O)Nc1ncc(C(=O)Nc2cccc(-c3ccc(-c4nc5c(C)cccc5[nH]4)cc3)c2)s1 [TCMDC-136913] | 10.82 | –
69 | O=S(=O)(NCCN1CCCC1)c1cccc(-c2ccc(CNCc3ccsc3)cc2)c1 [TCMDC-132290] | 92.71 | –
